Screening data: PubChem, National Center for Advancing Translational Sciences (NCATS)
Only some compounds are listed: those with a hit (about 18% of all), similar ones and a draw of the others.
LDHA block: inhibitors of human lactate dehydrogenase A; P00338; activity change, % (values are at about 110 or 230 µM); 480,000 tested, 0.15% active; AID 1347041; purified LDHA, NADH/diaphorase-resazurin fluorescence; stronger effect = lower value; in the data active = activity change below about -30%; inconclusive = mostly about -25% to -30%;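 note: plate controls were DMSO wells for no effect and wells without enzyme for full effect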
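Enzyme activity of human lactate dehydrogenase 5 (2 nM; 0.06 mM NADH, 0.2 mM pyruvate, 5 min, RT) is measured via a resazurin/diaphorase fluorescence readout of residual NADH.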
RORgamma inh: ROR gamma (mouse) transcription inhibition | AID 2551 | 310,000 tested, 5.4% active | Drosophila S2 Gal4-RORgamma UAS-luciferase reporter, 20 h | Potency, µM (doses to about 53.6 µM), for the others: at the top dose activity change, negative = inhibition, most hits filed as inhibitors | P51450; note: potency is the fitted concentration of half-maximal effect; nearly all actives have a fitted effect of over 60% in size
Target sequence (P51450 whole entry, looked up, the tested form may be a part): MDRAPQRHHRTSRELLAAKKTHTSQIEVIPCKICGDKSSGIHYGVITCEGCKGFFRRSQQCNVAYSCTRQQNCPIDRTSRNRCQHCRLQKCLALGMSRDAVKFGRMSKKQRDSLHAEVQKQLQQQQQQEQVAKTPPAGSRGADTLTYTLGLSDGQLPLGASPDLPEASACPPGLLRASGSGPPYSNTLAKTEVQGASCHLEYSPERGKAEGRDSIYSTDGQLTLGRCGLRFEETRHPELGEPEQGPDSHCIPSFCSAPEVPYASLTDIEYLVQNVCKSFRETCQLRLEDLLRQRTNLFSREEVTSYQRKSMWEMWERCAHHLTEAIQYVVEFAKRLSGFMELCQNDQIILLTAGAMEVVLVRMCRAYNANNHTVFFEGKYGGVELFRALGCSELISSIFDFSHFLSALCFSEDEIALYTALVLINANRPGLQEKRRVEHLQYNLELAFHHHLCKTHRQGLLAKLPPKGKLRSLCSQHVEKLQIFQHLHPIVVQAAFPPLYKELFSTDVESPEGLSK
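Drosophila Schneider cells stably carrying a metallothionein-driven Gal4 DBD–ROR gamma fusion and a UAS-Photinus luciferase reporter were exposed to compound for 1 hr, then induced with copper sulfate (700 uM final) for 20 hr at ambient temperature before luminescence reading.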
TDP1 cell CPT: growth inhibition of DT40 Tdp1-/-;hTDP1 cells with camptothecin (screen for TDP1 inhibitors). chicken DT40 Tdp1-/-;hTDP1 cells + 20 nM CPT, ATP luminescence, 48 h. Potency, µM (top dose mostly 46.2 µM), inactives show at the top dose activity change, negative = growth inhibition, usual class: inhibitors. 420,000 tested, 12% active; note: potency is the fitted concentration of half-maximal effect; nearly all actives have a fitted effect of over 55% in size
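Cell growth measured by CellTiter-Glo luminescence after a minimum 48 h, 37 C compound exposure with 20 nM CPT in Tdp1-knockout DT40 cells stably expressing hTDP1, seeded 400/well; qHTS titration format.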
TDP1 cell noCPT: qHTS for Inhibitors of human tyrosyl-DNA phosphodiesterase 1 (TDP1): qHTS in cells in absence of CPT. DT40 Tdp1-/- hTDP1 cells, no CPT, ATP luminescence, 48 h. Potency, µM (highest dose often 46.2 µM), for the others: at the top dose activity change, negative = growth inhibition, most hits filed as inhibitors. 420,000 tested, 15% active; note: potency is the fitted concentration of half-maximal effect; nearly all actives have a fitted effect of over 55% in size
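Chicken DT40 Tdp1-/- cells stably complemented with human TDP1 were seeded at 400 cells/well with DMSO in place of 20 nM camptothecin. After compound pinning, cells grew at least 48 hr at 37 °C; viability read by CellTiter-Glo luminescence.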
IL-1B inflam inh: inflammasome signaling inhibition, IL-1 beta readout; THP-1 LPS/ATP IL-1B secretion, AlphaLISA, 16 h; stronger effect = lower value; activity change, % at 57.5 µM; 360,000 tested, 4.7% active; AID 743279; in the data active = activity change below about -50%; inconclusive = mostly about -30% to -49%
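THP-1 cells pretreated 1 hr with compounds (up to 57.5 uM final), then stimulated with LPS (250 ng/mL final) plus ATP (1.25 mM final); secreted IL-1B measured by AlphaLISA after 16 hr, decreased signal indicating inhibition.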
VP16 counter: counter-screen for ROR gamma inhibitors: Gal4-VP16 reporter. Drosophila S2 Gal4-VP16 UAS-luciferase, luminescence, 20 h. Potency, µM (highest dose often 53.6 µM), for the others: top-dose activity, negative = inhibition, actives largely listed as inhibitors. 310,000 tested, 3.5% active. AID 2546;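 note: Gal4-VP16 expression switched on by copper sulfate through the metallothionein promoter; potency is the fitted concentration of half-maximal effect; nearly all actives have a fitted effect of over 50% in size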
* marks the source's active call; other numbers are inactive results; ? = inconclusive; nt = no result given; ! = not active in a repeat; [ ] = remark or other dose. Unless noted, calls come from the whole dose curve; as a rule, active = well fitted curve in the direction sought with a large enough effect; inconclusive = small, poorly fitted or top-dose-only effect, or another doubt; inactive = no such curve, though single readings can be large; an effect the other way counts as inactive or inconclusive. Unless noted, % is set by controls: 0 for no effect and ±100 for the full control effect.

SMILES	LDHA block	RORgamma inh	TDP1 cell CPT	TDP1 cell noCPT	IL-1B inflam inh	VP16 counter
C=CCNCCCCOc1ccc(Br)cc1C	-18	-16%	?	?	-27	-1%
Cc1ccc(-c2nn(-c3ccc(F)cc3)cc2C(=O)N(C)CC(=O)Nc2ccc(N3CCOCC3)cc2)cc1	-1	nt	?	15µM*	14	nt
CCN1CCN(c2ccccc2NC(=O)c2ccc(NC(=O)c3ccco3)s2)CC1	-4	nt	nt	nt	nt	nt
COc1ccc(-n2nnnc2C2CCN(S(=O)(=O)c3cc(OC)ccc3OC)CC2)cc1	0	nt	nt	nt	nt	nt
CC(C)NC(=O)c1cccc2c(-c3ccc(F)c(F)c3)coc12	-1	nt	?	21µM*	-26	nt
CCCCCn1c(=S)[nH]c2ncccc2c1=O	-6	1.1µM*	-10%	-25%	-4	2.8µM*
CCc1nc2c(OCc3cc(Cl)cc(Cl)c3)cccn2c1N(C=O)Cc1ccccc1	-1	nt	26µM*	?	?	nt
Cc1nc2ccccn2c1C(=O)/C=C/c1ccc(F)cc1	-5	8.9µM*	?	21µM*	-108*	?
CCN1CCN(c2nc3c(c(=O)n(C)c(=O)n3C)n2CC(N)=O)CC1	4	nt	nt	nt	nt	nt
O=C(NC(=S)Nc1ccccc1N1CCCCC1)c1cccs1	-2	1.6µM*	16µM*	21µM*	11	?
COc1cc(CNC(=O)Cc2ccc(Cl)cc2)ccn1	5	nt	nt	nt	nt	nt
COCCCNc1c2c(nc3nnnn13)CCCC2	-6	-13%	16%	-18%	3	-10%
COc1ccc2oc(=O)c(S(=O)(=O)c3ccc(C)c(C)c3)cc2c1	2	nt	nt	nt	nt	nt
CC(=O)c1ccccc1NC(=O)COc1ccccc1C(N)=O	-11	nt	nt	nt	nt	nt
CCN(C(=O)CSc1nnc(N2CCOCC2)n1-c1cccc(F)c1)C1=CCCCC1	3	nt	nt	nt	nt	nt
O=C(Cn1nc(-c2ccccc2Cl)ccc1=O)Nc1ccc(Br)cc1	-7	30%	20%	-2%	-1	7%
CCOC(=O)c1c(C)c(-c2ccccc2)n(CC(=O)NCCC(C)C)c1C	-7	-7%	?	10µM*	9	4%
COc1cc(/C=C2\C(=O)N(c3ccccc3)N=C2C)ccc1Oc1ccc([N+](=O)[O-])cc1[N+](=O)[O-]	13	-35%	16µM*	18µM*	?	-28%
O=c1c2c(nc(NCCO)n1CC1CCCCC1)-c1ccccc1CC21CCCC1	-4	9%	?	?	?	5%
O=C(OCC(F)(F)C(F)F)c1cccnc1	10	nt	nt	nt	nt	nt
O=C(Cc1ccc(Cl)cc1)NNC(=O)C1CCCCC1	1	nt	nt	nt	nt	nt
COc1ccc(-c2cn(/N=C/c3ccc(Cl)cc3Cl)c(N)n2)cc1	-17	-30%	23µM*	?	-66*	-5%
CC(C)C(C(=O)NC1=NCCS1)c1ccc(Cl)cc1 (stereo unspecified)	0	4.5µM*	?	?	23	?
O=C(NCCC1CCCCN1S(=O)(=O)c1ccc(F)cc1)C(=O)NC1CCCC1 (stereo unspecified)	-4	nt	?	?	-6	nt
Cc1nn2c(=O)cc(COC(=O)c3ccccc3NC(=O)c3ccccc3C)nc2s1	-9	nt	3%	-2%	nt	nt
SMILES	LDHA block	RORgamma inh	TDP1 cell CPT	TDP1 cell noCPT	IL-1B inflam inh	VP16 counter
CCCCNC(=O)Cc1c(C)[nH]c2ccc(CC)cc12	7	nt	nt	nt	nt	nt
CCOC(=O)[C@]12CCC=C1N(Cc1ccc3c(c1)OCO3)C(=O)[C@H](CC(=O)NCCC(C)C)C2	3	nt	?	18µM*	2	nt
Cc1ccc(NC(=O)CN(C)S(=O)(=O)c2ccc3c(c2)n(C)c(=O)c(=O)n3C)c(C)c1	-3	-2%	18µM*	?	11	-10%
O=C(NC1(C(=O)NC2CCCCC2)CCCCC1)c1ccccn1	-8	-14%	-17%	-21%	-9	8%
COc1ccc(CNC(=O)c2ccc(NC(=O)N3CCSc4nc(C)cc(C)c43)cc2)c(OC)c1	-21	nt	nt	nt	nt	nt
O=C(NNC(=O)C1CCCC1)c1ccc(Br)cc1	1	nt	nt	nt	nt	nt
CCCCCn1c(=O)[nH]c2cc(C(=O)N3CCN(c4ccccc4F)CC3)ccc2c1=O	-2	?	?	15µM*	28	-16%
O=C(NCc1ccco1)C1CC(c2cc(C(F)(F)F)cc(C(F)(F)F)c2)=NO1 (stereo unspecified)	-4	17%	2.6µM*	2.3µM*	70	-1%
CCCCn1nc(C(=O)NCCNS(=O)(=O)c2cc(C)ccc2C)c2ccccc2c1=O	-23	nt	nt	nt	nt	nt
O=Cc1ccc(-c2ccc(I)cc2C(F)(F)F)o1	3	nt	nt	nt	nt	nt
Cc1cc(SCC(=O)Nc2ccc(O)cc2)n2nc(C)c(-c3ccccc3)c2n1	-9	-14%	?	?	-80*	11%
Cc1ccc(CN2CCC[C@]3(N[C@H](c4ccc(C)cc4)[C@@H]4C(=O)N(Cc5ccccc5)C(=O)[C@@H]43)C2=O)cc1	-3	nt	?	?	-2	nt
S=C(NCc1ccc(Cl)cc1)Nc1cccc2ccccc12	-1	nt	nt	nt	nt	nt
CC(C)c1cc(NC(=O)CCl)on1	1	?	13µM*	9.2µM*	-79*	?
Cc1cccc(C(=O)NNc2ncnc3c2cnn3-c2ccc(C)cc2C)c1	3	nt	23µM*	?	nt	nt
COc1cc(Cl)c(NC(=O)Cc2coc3cc(C)c(C)cc23)cc1OC	11	nt	nt	nt	nt	nt
N#C/C(=C\c1coc2ccc(O)cc2c1=O)C(=O)Nc1nc2ccccc2s1	1	?	9.2µM*	?	13	?
C/C(=N\Nc1cc(N2CCOCC2)ncn1)c1ccc(O)cc1	-5	27%	8.2µM*	?	-95*	4%
O=C(Oc1ccccc1)N1CCC2(CCCN(c3ccncc3)C2)CC1	nt	13%	21µM*	15µM*	nt	-4%
Cc1cc2c(cc1C)-n1nnnc1C(N1CCN(C(=O)OCc3ccccc3)CC1)C(=O)N2 (stereo unspecified)	1	nt	6.5µM*	5.8µM*	-4	nt
N#Cc1nc(-c2ccco2)oc1N1CCN(CC(=O)N2CCOCC2)CC1	1	nt	nt	nt	nt	nt
c1cncc(OC2CCN(Cc3ccc4c(c3)CN(Cc3ccc5c(c3)OCCO5)CCO4)CC2)c1	nt	nt	?	16µM*	nt	nt
CCOc1ccc(NC(=O)CCS(=O)(=O)c2ccc3c(c2)CCN3C(=O)CC)cc1	5	nt	nt	nt	nt	nt
COc1cccc(/C=C2/CCC(CN(C)C)C2=O)c1 (stereo unspecified)	0	nt	2.3µM*	2.3µM*	-100*	nt
CN(Cc1cccc(C#N)c1)C(=O)c1cnc2ccccc2n1	7	nt	nt	nt	nt	nt
CCCCC[C@H]1CN(C2CCCCC2)C(=O)[C@@H]1CC(=O)NCc1ccccc1	1	-1%	11µM*	13µM*!	?	-9%
CC(C)[C@H]1CN=C2N(CCNC(=O)CCC3CCCCC3)[C@H](Cc3ccc(O)cc3)CN21	-2	-27%	13µM*	8.2µM*	-14	-6%
CC1CC(C)CN(Cc2nc(N)nc(Nc3ccc4ccccc4c3)n2)C1 (stereo unspecified)	17	-12%[0.365 µM]	23µM*	21µM*	?	nt
